Screening data as filed in PubChem BioAssay.
Hits are enriched below; roughly 11% of the tested compounds scored in any of these assays.
IMPase Li inh – IMPase inhibition in cells with lithium potentiation; CHO-M1 cells, IP1 TR-FRET (IP-One), carbachol + lithium; Potency, µM (doses to about 59.4 µM), without a hit: at the highest dose activity, negative = IMPase inhibition, most hits filed as inhibitors; 210,000 compounds, 0.35% hits; active = well fitted curve in the direction sought with a large enough effect; inconclusive = small, poorly fitted or top-dose-only effect, or another doubt; inactive = no such curve, though single readings can be large; an effect the other way counts as inactive or inconclusive;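 note: IP1 builds up when IMPase is blocked and the TR-FRET signal falls; potency is the fitted concentration of half-maximal effect; plate controls were basal vehicle for no effect and high inhibitor control for full effect; nearly all actives have a fitted effect of over 50% in size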
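CHO cells stably expressing M1 receptor (2000/well, cultured 16–30 h) treated 30 min at 37C with compound plus low lithium. Cytosolic IP1 by TR-FRET (665/620 ratio and 620 channel) after 10 min lysis; AC50 by Hill fit.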
ALDH1A1 inh – inhibitors of human aldehyde dehydrogenase 1A1; 220,000 compounds, 7.3% hits; P00352; Purified ALDH1A1, NADH fluorescence, propionaldehyde substrate; AID 1030; Potency, µM (doses to about 75.3 µM), for inactives: at the top dose activity, negative = inhibition, usual class: inhibitors;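 note: potency is the fitted concentration of half-maximal effect; plate controls were no enzyme wells and a reference inhibitor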
Target sequence (P00352 whole entry, looked up): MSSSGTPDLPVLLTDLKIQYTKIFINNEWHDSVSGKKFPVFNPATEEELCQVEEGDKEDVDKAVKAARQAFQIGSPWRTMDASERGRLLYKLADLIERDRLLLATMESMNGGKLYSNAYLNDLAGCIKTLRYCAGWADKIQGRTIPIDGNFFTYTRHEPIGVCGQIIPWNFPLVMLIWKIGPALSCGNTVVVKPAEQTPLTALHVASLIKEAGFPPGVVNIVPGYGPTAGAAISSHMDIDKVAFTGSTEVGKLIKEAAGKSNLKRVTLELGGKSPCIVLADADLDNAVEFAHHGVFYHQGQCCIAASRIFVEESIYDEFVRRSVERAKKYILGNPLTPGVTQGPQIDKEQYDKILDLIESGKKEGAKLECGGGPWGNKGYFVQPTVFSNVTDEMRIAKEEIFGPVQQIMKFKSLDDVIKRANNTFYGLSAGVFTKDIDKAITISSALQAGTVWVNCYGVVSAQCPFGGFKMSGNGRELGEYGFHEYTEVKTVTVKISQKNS
IMPase cell inh – membrane-permeable compound that blocks inositol monophosphatase; CHO-M1 cells, IP1 accumulation, HTRF TR-FRET ratio; 120,000 tested, under 10 active; P97697; inhibition (IP1 accumulation), % at 46.1 µM; AID 901; active = well fitted curve in the direction sought with a large enough effect in the signal ratio, not every such curve was filed as active; inconclusive = small, poorly fitted or top-dose-only effect, or a change in a side signal; inactive = no such curve, though single readings can be large or run the other way; the % refers to the signal ratio;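 note: cells stimulated with carbachol in lithium chloride buffer; plate controls were DMSO basal wells for no effect and reference inhibitor wells for full effect; higher means more IMPase inhibition seen as more IP1 and lower FRET ratio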
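CHO-M1, 2000 cells/well, cultured 16–30 h; cpd up to 46 uM; carbachol (50 uM solution, stimulation buffer w/ 50 mM LiCl, pH 7.4), 30 min 37C; IP-One TR-FRET, 10 min RT; Ex 320/Em 665, 620; Hill-fit AC50.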
PNC assembly inh – blocks assembly of the perinucleolar compartment | PC3M PTB-GFP, PNC prevalence imaging, 16 h; active compounds read low | activity change (PNC), negative = inhibition, % at 10 µM | 140,000 compounds, 3.1% hits | AID 2417;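 active = readout at or below -70, meaning at least 70% loss of cells showing the perinucleolar compartment, a nuclear body marking cancer cells; inconclusive = readout between -30 and a set limit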;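 note: plate controls were DMSO wells for no effect and camptothecin positive control wells for full effect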
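Compounds are pinned in duplicate onto adhered PC3M cells stably expressing GFP-tagged PTB and incubated 16 h at 37 C. Cells are then fixed, nuclei stained with Hoechst, and PNC-positive cells counted.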
NPSR antag – neuropeptide S receptor (human) antagonism, cAMP | AID 1461 | Q6W5P4 | CHO-NPSR cells, cAMP TR-FRET, antagonist mode | 220,000 compounds, 1% hits | Potency, µM (series often up to 38.3 µM), without a hit: at the top dose activity change, negative = inhibition, most hits filed as inhibitors; active = well fitted curve in the direction sought with a large enough effect; inconclusive = small, poorly fitted or top-dose-only effect, or another doubt; inactive = no such curve, though single readings can be large; an effect the other way counts as inactive or inconclusive; note: potency is the fitted concentration of half-maximal effect; nearly all actives have a fitted effect of over 50% in size
HPGD block – inhibitors of human 15-hydroxyprostaglandin dehydrogenase (HPGD); purified HPGD, NADH fluorescence kinetic, PGE2 substrate; 150,000 compounds, 4.3% hits; Potency, µM, for the others: at the top dose activity change, negative = inhibition, hits mostly inhibitors; AID 894; note: potency is the fitted concentration of half-maximal effect
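20 nM HPGD preincubated 15 min at room temperature with compound in 50 mM Tris-HCl pH 8, 0.01% Tween 20. Started with 1 mM NAD+ and 30 uM prostaglandin E2; NADH fluorescence (360/450 nm) read 5 times over 30-s intervals, last minus first.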
* hit, by the source's call; ? = inconclusive; · = no result shown; [ ] = dose if it differs, or a comment. Unless noted, calls come from the whole dose curve; as a rule, active = well fitted inhibition curve with a large enough effect (not every such curve was filed as active); inconclusive = small, poorly fitted or top-dose-only effect, or another doubt; inactive = no such curve, though single readings can be large or run the other way. Unless noted, % is set by controls: 0 for no effect and ±100 for the full control effect.

SMILES | IMPase Li inh | ALDH1A1 inh | IMPase cell inh | PNC assembly inh | NPSR antag | HPGD block
CC(C)CC1CC(=O)OC1(C)C(=O)CSc1nc2ccccc2s1 (centres undefined) | 9%[38.3 µM] | 8.9µM* | 3 | 10 | -26%[46.1 µM] | -17%
Cc1c(C(=O)N2CCCC2)sc(NC(=O)c2ccco2)c1C#N | 0% | ? | -1 | 92 | -7%[46.1 µM] | ?
COC(=O)c1ccc(-c2nc(O)c(C)s2)cc1 | 3% | 20µM* | · | · | -8% | ·
O=C(O)c1ccccc1NS(=O)(=O)c1ccc(NNC(=S)Nc2ccc(OC(F)F)cc2)c([N+](=O)[O-])c1 | 22% | 3.5µM* | · | · | -26% | ·
O=C(CCCC(=O)N(CC(=O)NC1CCCCC1)Cc1ccco1)Nc1ccccn1 | -3%[38.3 µM] | -2% | 0 | 17 | 3%[46.1 µM] | 0%
CCCOC(=O)CCn1c(=S)oc2ccccc21 | 2%[38.3 µM] | ? | 10 | -7 | 15%[46.1 µM] | -15%
CC1CCC(NC(=O)CC2Oc3ccccc3NC2=O)CC1 (centres undefined) | 5%[38.3 µM] | -4% | 3 | 6 | -3%[46.1 µM] | -8%
CC(C)C(c1nnnn1Cc1ccco1)N1CCC(C(N)=O)CC1 (centres undefined) | 2% | -1% | 7 | 1 | 8%[46.1 µM] | -7%
CC1(c2cnc(Nc3ccccc3)s2)CCC(=O)O1 (centres undefined) | -8%[38.3 µM] | 18µM* | 5 | -29 | -7%[46.1 µM] | -15%
Cc1cc(C)cc(N2CCCn3c2nc2c3c(=O)n(CCN3CCOCC3)c(=O)n2C)c1 | 21%[38.3 µM] | -2% | -1 | 8 | -3%[46.1 µM] | 1%
COCCNC(=O)CSc1nnc(-c2ccccc2)c(-c2ccccc2)n1 | -1% | 22µM* | · | · | -2% | ·
COc1ccc(S(=O)(=O)N2CCN(CCO)CC2)cc1-c1nnc2c3ccccc3c(C)nn12 | 3% | -11% | -1 | 42 | 19% | ?
CCOC(=O)NN1C(=O)c2ccccc2NC12CCCC2 | 15% | ? | · | · | 34% | ·
Cc1cc(C)cc(NS(=O)(=O)c2ccc(NC(=S)NC(=O)c3ccc(Br)o3)cc2)c1 | 42%[38.3 µM] | 14µM* | 7 | ? | ? | -13%
CNC(=S)NNC(=O)c1ccc2c(c1)OCO2 | 0% | -6% | · | · | 17% | ·
C(=N\c1nc2ccccc2n1CCN1CCCCC1)/c1ccc2c(c1)OCO2 | 0%[38.3 µM] | ? | 6 | ? | -4%[46.1 µM] | -7%
C=CCn1c(-c2cc(OC)cc(OC)c2)n[nH]c1=S | -7%[38.3 µM] | 22µM* | -6 | -28 | -14%[46.1 µM] | -28%
Cn1c(-c2ccc3c(c2)OCO3)cnc1NCc1ccccc1 | 0%[38.3 µM] | ? | 14 | -21 | -5%[46.1 µM] | 16µM*
O=C(CC1COc2ccccc2O1)NCCc1ccccc1 (centres undefined) | -17%[38.3 µM] | -15% | 1 | 50 | -2%[46.1 µM] | 7.1µM*
Cc1ccc(C)c(C(=O)COc2ncnc3ccccc23)c1 | 1% | -7% | · | · | -9% | ·
Cn1cnnc1SCC(=O)Nc1ccc2nc(SCc3ccccc3F)sc2c1 | 12%[38.3 µM] | 13µM* | -4 | -13 | -4%[46.1 µM] | -24%
Cc1ccc2cc(CN(CCN(C)C)C(=S)Nc3ccccc3)c(=O)[nH]c2c1C | 6% | 2% | · | · | 11% | ·
c1ccc(-c2nnc(CSc3nc4ccccc4[nH]3)o2)cc1 | 1%[38.3 µM] | -8% | 2 | ? | -5%[46.1 µM] | 28µM*
c1ccc(COC2CCCN(Cc3nc(-c4cnccn4)no3)C2)cc1 (centres undefined) | 8% | -1% | · | · | -4% | ·
Cc1ccc(Nc2nnc(SCC(=O)NCCN3C(=O)CSC3=O)s2)cc1C | · | 18µM* | 0 | ? | -3%[46.1 µM] | ·
NC(=O)N/N=C/c1cc(Br)ccc1OC(=O)c1ccccc1 | -3% | 0% | · | -81* | 12% | -10%
Cc1ccc2c(c1)c(N=NC(N)=S)c(O)n2Cc1ccccc1 | 0% | 0.63µM* | · | 20 | 0% | -6%
COC(=O)c1cnn2c(C(F)(F)F)cc(-c3ccc(F)cc3)nc12 | -5%[38.3 µM] | ? | 0 | 18 | 13%[46.1 µM] | ?
NS(=O)(=O)c1ccc(CNC(=S)NC2CC2)cc1 | · | 3.2µM* | · | · | -1% | ·
CCCN1C(=O)SC(CC(=O)Nc2cccc3ccccc23)C1=O (centres undefined) | -2% | 22µM* | · | -25 | 4%[46.1 µM] | -5%
